The panel holds about 83,000 compounds, 20% with a hit somewhere; the sample as a whole holds those more often.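 A percent growth of 40 corresponds to 60% growth inhibition; 0 means no net growth; -100 means all cells died. Active threshold: below 10.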 Unmarked numbers belong to inactive results. The source made the active and inactive calls.
What was measured:
Experiment in all cases: NCI-60 one-dose screen, 48 h (100 = growth as untreated, 0 = no growth, -100 = all killed)
Conditions in all cases: 10 µM unless noted
NCI-H23 lung = system: NCI-H23 lung
NCI-H226 lung = system: NCI-H226 lung
NCI-H322M lung = system: NCI-H322M lung
HOP-62 NSCLC = system: HOP-62 NSCLC
NCI-H460 lung = system: NCI-H460 lung
HOP-92 NSCLC = system: HOP-92 NSCLC
NCI-H522 lung = system: NCI-H522 lung
A549/ATCC NSCLC = system: A549/ATCC NSCLC
786-0 renal = system: 786-0 renal
COLO 205 colon = system: COLO 205 colon
DU-145 prostate = system: DU-145 prostate
K-562 leukemia = system: K-562 leukemia
MALME-3M melanoma = system: MALME-3M melanoma
MDA-MB-231 breast = system: MDA-MB-231 breast
RXF 393 renal = system: RXF 393 renal
SF-268 CNS = system: SF-268 CNS
SF-295 CNS = system: SF-295 CNS
SF-539 CNS = system: SF-539 CNS
UACC-257 melanoma = system: UACC-257 melanoma
M14 melanoma = system: M14 melanoma

| SMILES | growth (NCI-H23 lung) | growth (NCI-H226 lung) | growth (NCI-H322M lung) | growth (HOP-62 NSCLC) | growth (NCI-H460 lung) | growth (HOP-92 NSCLC) | growth (NCI-H522 lung) | growth (A549/ATCC NSCLC) | growth (786-0 renal) | growth (COLO 205 colon) | growth (DU-145 prostate) | growth (K-562 leukemia) | growth (MALME-3M melanoma) | growth (MDA-MB-231 breast) | growth (RXF 393 renal) | growth (SF-268 CNS) | growth (SF-295 CNS) | growth (SF-539 CNS) | growth (UACC-257 melanoma) | growth (M14 melanoma) |
| --- | --- | --- | --- | --- | --- | --- | --- | --- | --- | --- | --- | --- | --- | --- | --- | --- | --- | --- | --- | --- |
| CC(C)(C)CC(C)(C)n1nnnc1C(NC12CC3CC(CC(C3)C1)C2)c1ccccc1 (stereo not given) | 90.8% | 84.2% | 105% | 101% | 94.5% | 87% | 74% | 80.7% | 86.3% | 122% | 96.5% | 73.1% | 99.2% | 81.4% | 85.9% | 83.3% | 75.9% | 95.7% | 89.1% | 82.8% |
| COc1cc(C2C3CC4CCCC[C@H]4N3[C@@]3(C(=O)Nc4cc(Cl)ccc43)C2C(=O)c2nc3ccccc3[nH]2)cc(OC)c1OC (stereo not given in full) | 75.1% | 76.1% | 88.3% | 90.1% | 42% | 64.2% | 68.2% | 43.3% | 67% | 59.7% | 80.5% | 40.5% | 56.6% | 76.8% | 51.1% | 67.3% | 45.5% | 70.1% | 61.6% | 52% |
| O=C(CCN1CCCC1)Nc1ccc2c(Nc3ccc(F)cc3)c3ccccc3nc2c1 | -12.8% (active) | 42.7% | -14.6% (active) | -12.5% (active) | -66.4% (active) | 4.17% (active) | -22.6% (active) | -21.8% (active) | -35.9% (active) | -33.2% (active) | -46% (active) | 0.179% (active) | -90.1% (active) | -17.2% (active) | 7.89% (active) | 16.3% | 15.2% | -74.5% (active) | -57.1% (active) | -80.7% (active) |
| O=C(N/N=C/c1ccc(Oc2ccccc2)cc1)c1cnn2c1NC(c1ccccc1)C2 (stereo not given) | 61.2% | 89.2% | 32.2% | 33.6% | 1.16% (active) | 74.2% | 51.3% | 8.65% (active) | 41% | 51.6% | 49.2% | 46.4% | 20.5% | 72.8% | 71.5% | 64.5% | 18.6% | 37.5% | 59.8% | 46.2% |
| O=C(Nc1ccc(F)cc1)Nc1ccc(NC(=O)c2cc(Cl)nc3ccccc23)cc1 | 69.2% | 52.8% | 59.6% | 22.4% | 18.5% | 23.5% | 61.7% | 79.8% | 98.4% | 53.5% | 57% | 58.5% | 53.7% | 45.9% | 86.9% | 68.1% | 64.6% | 35.6% | 79.8% | 74.3% |
| ClC1=C(Br)C(Br)(Br)C(=C(Br)Br)C1(Br)Br | 104% | 93.6% | 99% | 121% | 94.7% | 94% | -25% (active) | 94.6% | 109% | 57.3% | 104% | 70.1% | 94.1% | 79.2% | 94.3% | 108% | 115% | 100% | 87.6% | 81.6% |
| CN(C)CCn1c2ccc(Br)cc2c2nc3ccccc3nc21 | 36.1% | 41.9% | 35.2% | 25.1% | 12.6% | 49.6% | 29.8% | 17.4% | 33.7% | 9.69% (active) | 27% | 12.1% | 51.3% | 30.3% | 39.4% | 43.1% | 26.8% | 27.3% | 46% | 30% |
| C/C(=N\NC(=O)CSc1nc2ccccc2c(=O)n1CCc1ccc(S(N)(=O)=O)cc1)c1ccccn1 | 50.4% | 43.4% | 25.9% | 25.2% | 12.1% | 67.5% | 18.9% | 21.1% | 34.8% | 8.47% (active) | 44.1% | 25.2% | 36.5% | 27.4% | 52.8% | 34.3% | 13.4% | 29.8% | 45.9% | 17.6% |
| NCCCCCCNc1cc(-c2cccc(OC(F)(F)F)c2)nc2ccc(N3CCCC3)cc12 | 0.0621% (active) | 81.2% | -13.1% (active) | -33.3% (active) | -91.8% (active) | 39.3% | -44.5% (active) | 16.6% | -65.2% (active) | -62.1% (active) | -17.4% (active) | -52.6% (active) | -93.8% (active) | -79.9% (active) | -90.8% (active) | -3.93% (active) | -69.1% (active) | -87.6% (active) | -67.7% (active) | -71.4% (active) |
| CNC(=O)c1cccc(Cn2nc(C)c(NC(=O)c3ccc(COc4ccc(C(F)(F)F)cc4C)cc3)c2C)n1 | 43.5% | 44.4% | 88.9% | 46% | 50.8% | 74.4% | 40% | 39.1% | 61.9% | 37.3% | 61.2% | 30.4% | 83.8% | 75.2% | 64.5% | 61.2% | 25.8% | 72% | 20.7% | 53.7% |
| O=C(Nc1ccccc1)Nc1ccc2cc3ccc(NC(=O)Nc4ccccc4)cc3nc2c1 | 23.7% | 91% | 61.6% | 46.1% | 92.6% | 87.6% | -4.64% (active) | 101% | 25.7% | 3.12% (active) | 39.2% | 1.08% (active) | -9.29% (active) | -51.4% (active) | 28.5% | -22.4% (active) | 17.8% | -56% (active) | 104% | 47.2% |
| COc1ccc2[nH]c(=O)c(CN3CCN(c4nccc(-c5ccc(Cl)cc5)n4)CC3)cc2c1 | 91.2% | 94.4% | 85.4% | 80.1% | 76.3% | 101% | 77% | 73.9% | 85.2% | 95.9% | 98.9% | 70.4% | 92.9% | 85% | 90.3% | 90.5% | 98.4% | 89.8% | 82.6% | 102% |
| COc1cccc2c1c1nc3cc(C)c(C)cc3nc1n2CCN(C)C | 18.4% | -6.81% (active) | 24.7% | 24.9% | 7.95% (active) | 36.1% | -4.98% (active) | 10.6% | 36% | 9.54% (active) | 19.7% | 6.22% (active) | -12.1% (active) | 23.5% | 30% | 37.9% | 20.1% | 23.2% | 8.52% (active) | 22.2% |
| CCCCC[n+]1ccc(SCC(=O)N(C)c2ccc(Oc3ccccc3)cc2)c2ccccc21 | 90.3% | 106% | 107% | 115% | 107% | 99.9% | 63.3% | 96.2% | 102% | 20.9% | 112% | 25.4% | 84.8% | 110% | 115% | 116% | 91.4% | 107% | 96.2% | 102% |

— PubChem BioAssay (NCI)
